HSF1 inhib = HSF1 inhibition; AID 2098; activity change, negative = inhibition, % at 7.5 µM (by protocol); NIH3T3-HGL HSE-luciferase, MG132-induced, luminescence 8 h; stronger effect = lower value; actives 0.77% (n = 300,000);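 active = more than half of replicate wells show activity change below -50%, luminescence cut by over half; inconclusive = some wells, but at most half, below -50%; inactive = no replicate well below -50%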;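 also: luciferase reports HSF-1 transcriptional activity via heat shock element; 0% = median of DMSO wells and -100% = zero luminescence signal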
HSF-1 act = increases HSF-1 driven luciferase reporter signal | NIH3T3-HGL HSF-1 luciferase reporter, MG132, 8 h; 100% = twice DMSO control signal | actives 1.7% (n = 300,000) | activation, % at 9 µM;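 active = mean replicate activation of at least 50% with a set share of replicates each reaching 50%; inconclusive = only one of those two conditions met; inactive = mean below 50% and too few replicates reaching it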;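 also: 0% = median of the neutral control wells and 100% = twice that signal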
MITF act = increases MITF-driven TRPM1 promoter luciferase signal | activation, % at 12.5 µM | AID 588334 | SK-MEL-5 TRPM1-promoter luciferase, 24 h; % of positive control, neutral wells = 0 | actives 0.75% (n = 300,000);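 active = mean activation of at least 80% with every replicate also reaching 80%; inconclusive = mean reaches 80% but some replicate falls short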;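 also: 0% = neutral control wells and 100% = parthenolide positive control wells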
Wnt act = Wnt/beta-catenin pathway activation; Wnt/beta-catenin reporter cell assay, activator, plate reader; activation, % at 9.35 µM; AID 743398; actives 1.2% (n = 300,000); in the data active = activation above about 30%, passing the limit was not always enough; inconclusive = no clear call, values can overlap the other calls;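 also: 0% = neutral control wells and 100% = positive control wells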
SMARCA2 act = increases SMARCA2 function in MMTV reporter cells; actives 1% (n = 370,000); MG213 cells, MMTV-luciferase reporter, dexamethasone, overnight; activation, % at 9.1 µM; in the data active = activation above about 7.8%;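 also: 0% = vehicle wells and 100% = reference activator wells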
esBAF inh = inhibitors of esBAF chromatin remodeling in mouse ES cells | Bmi1-luciferase knock-in reporter, 24 h; 100% = twice the neutral-well signal | reporter increase, % at 12.5 µM | actives 2% (n = 350,000) | AID 602393; in the data active = activation above about 40%; inconclusive = no clear call, values can overlap the other calls;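 also: 0% = median of the plate's neutral control wells and 100% = double that signal; a rise in the Bmi1 reporter signal indicates esBAF inhibition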
SMARCA2 conf = SMARCA2 activation, confirmation screen; shares compounds with SMARCA2 act; MG213 cells, MMTV-luciferase with dexamethasone, luminescence, overnight; MG213 cells expressing E1A, Rb sequestered; DMSO wells 0%, reference activator 100%; activation, % at 9.1 µM; actives 30% (n = 3,500); AID 652260;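 active = activation above its plate's cutoff, the mean activation of tested wells plus 3 SD, cut at about 7.9% in these data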
GAL4-VP16 Luc = counter-screen for SMARCA2 activators: GAL4-VP16 luciferase reporter activation; activation, % at 9.1 µM; HEK293 GAL4-VP16 pG5luc reporter, luciferase luminescence; scaled: DMSO wells 0%, SAHA wells 100%; actives 41% (n = 3,500); shares compounds with SMARCA2 act;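 active = activation above the solvent-only control well mean plus 3 SD, averaged across control plates, cut at about 5.2% in these data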
Starred values were filed as active, the others as inactive; ? = inconclusive; nt = not tested or not shown. In the library only some 4.3% were active in any assay of this set; here they are far more common.

SMILES | HSF1 inhib | HSF-1 act | MITF act | Wnt act | SMARCA2 act | esBAF inh | SMARCA2 conf | GAL4-VP16 Luc
COc1ccc(-c2nc3c(C(=O)NCCN(C)C)cccc3c3ccccc23)cc1 | nt | nt | nt | 0.6 | 12.0* | nt | 26.3* | 1.2
COC(=O)c1ccccc1NC(=O)c1cc2ccccc2o1 | 7.1 | 25.9 | nt | -0.7 | -1.1 | ? | nt | nt
COc1ccc(CC(=O)O/N=C(\N)c2ccccn2)cc1 | 4.5 | 33.6 | 38.9 | 6.4 | 8.0* | nt | -0.6 | 6.4*
COC(=O)c1ccc(-c2nc(-c3cccs3)no2)cc1 | nt | nt | nt | 11.1 | 10.8* | -74.4 | -4.0 | 8.1*
O=C(O)c1cccc(NC2=Nc3cccc4cccc2c34)c1 | 6.9 | 11.1 | 6.3 | 0.4 | 9.9* | 26.5 | 10.4* | 9.4*
Cc1ccc2nc(SCC(=O)c3ccc(O)cc3O)[nH]c2c1 | 16.8 | 23.1 | 53.8 | 41.3* | 8.6* | 62.2* | 6.1 | 10.4*
CC(C)(C)OC(=O)N1CCC(CNC(=O)c2ccccc2)CC1 | -1.6 | -2.4 | nt | 3.2 | 8.8* | nt | -0.8 | 1.5
COCC(=O)N1CC[C@H]2[C@@H]1c1cc(-c3ccc(OC)cc3)ccc1N(C)[C@H]2CO | nt | nt | nt | nt | nt | -10.7 | nt | nt
COc1cccc2c(=O)ccoc12 | -6.1 | 1.4 | -12.2 | nt | -2.5 | nt | nt | nt
CC1(C(=O)O)C=CC2(CCCCC2)N1C(=O)c1ccccc1 (stereo unspecified) | -0.2 | -4.8 | -8.2 | -1.6 | -0.8 | 4.4 | nt | nt
COc1cccc(C(=O)Nc2ccc3c(c2)OC[C@@H](C)N(C)C[C@@H](C)[C@@H](OC)CN(C)C3=O)c1 | nt | nt | nt | nt | nt | -1.7 | nt | nt
COc1ccc(NC(=O)Nc2cccc3c2O[C@@H](CN(C)Cc2ccccc2)[C@@H](C)CN([C@H](C)CO)C3=O)cc1 | nt | nt | nt | nt | nt | 1.2 | nt | nt
CCOC(=O)C1=C(C)c2ccccc2N(C(=O)OC)C1(C)C(=O)OCC (stereo unspecified) | nt | nt | -10.0 | -1.1 | 8.1* | 13.8 | 1.3 | -0.7
Nn1c(SCC(=O)Nc2nccs2)nnc1-c1cc(-c2ccccc2)n[nH]1 | nt | nt | nt | nt | 9.6* | nt | 5.1 | 2.2
COc1ccc(CCNC(=O)CN2C(=O)c3ccccc3C2=O)cc1 | -1.8 | 25.4 | 6.5 | nt | -3.6 | 6.0 | nt | nt
O=C(C[C@H]1C[C@@H]2c3cc(NS(=O)(=O)c4ccc(F)cc4)ccc3O[C@@H]2[C@H](CO)O1)NC1CCCCC1 | nt | nt | nt | nt | nt | 0.9 | nt | nt
O=C(CNc1cccc(Cl)c1)c1ccc(Br)cc1 | 9.4 | 17.0 | nt | 4.5 | 8.9* | 11.3 | 9.8* | -0.6
N#Cc1ccsc1NC(=O)CSc1nnc(-c2ccccc2)o1 | 52.4 | 55.8* | -3.7 | 0.7 | 19.4* | 35.1 | 0.7 | 1.4
COc1c(C)cccc1C(=O)Nc1ccc(N2CCOCC2)c(Cl)c1 | 25.0 | 60.3* | 88.9* | nt | 8.5* | 58.5* | 3.5 | 14.4*
OCc1cn(-c2ccccc2)nc1-c1cc2ccccc2o1 | 32.5 | 62.7* | 72.6 | 56.8* | 11.5* | ? | 4.2 | 8.6*
CC(=O)N(C)C[C@H]1Oc2cc(C#CC(C)(C)O)ccc2S(=O)(=O)N([C@@H](C)CO)C[C@@H]1C | nt | nt | nt | nt | nt | 3.8 | nt | nt
C[C@@H]1CN([C@H](C)CO)C(=O)CCCn2cc(nn2)CO[C@H]1CN(C)Cc1ccncc1 | nt | nt | nt | nt | nt | -3.8 | nt | nt
Cc1ccc(S(=O)(=O)Nc2cccc3c2O[C@H](CN(C)Cc2ccc(C(F)(F)F)cc2)[C@@H](C)CN([C@@H](C)CO)C3=O)cc1 | nt | nt | nt | nt | nt | -1.9 | nt | nt
N/C(=N\OC(=O)CC1CCCCC1)c1ccncc1 | nt | nt | 9.3 | 1.4 | 2.9 | nt | nt | nt
Cc1cccc(/C(N)=N/OC(=O)c2ccoc2C)c1 | 34.1 | 84.9* | 39.1 | 19.4 | 8.1* | 35.8 | 13.0* | 12.9*
SMILES | HSF1 inhib | HSF-1 act | MITF act | Wnt act | SMARCA2 act | esBAF inh | SMARCA2 conf | GAL4-VP16 Luc
Cc1cccc(/C=N/NC(=O)Cc2ccc(Cl)cc2)c1O | 3.2 | 2.9 | -11.9 | -2.7 | -0.3 | -8.1 | nt | nt
N/C(=N\OC(=O)c1ccc2c(c1)OCO2)c1ccc(Cl)cc1 | 26.2 | 48.9 | 106.1* | -2.2 | 8.9* | 27.6 | 10.2* | 6.8*
O=C(Nc1ccccc1)OCC1CCCN2CCCCC12 (stereo unspecified) | -7.5 | 1.0 | -3.3 | -2.4 | -0.1 | 7.6 | nt | nt
Cc1ccc(/C=C/c2nc3ccccc3c(=O)[nH]2)cc1 | -25.2 | -18.0 | -13.5 | -3.0 | 8.7* | -56.4 | 9.6* | 5.8*
C[C@H](O)[C@@H]1CN2CCc3c([nH]c4cccc(-c5ccccc5)c34)[C@@H]2C[C@@H]1N(C)C(=O)C1CCCCC1 | nt | nt | nt | nt | 9.7* | nt | -2.6 | -0.3
O=[N+]([O-])c1cccnc1Oc1ccccc1F | -3.3 | -4.1 | -9.4 | -1.7 | 9.6* | -9.3 | 0.7 | 1.6
O=C(Nc1ccccc1)N[C@@H]1CC[C@H](CCNS(=O)(=O)c2cccc(F)c2)O[C@@H]1CO | nt | nt | nt | nt | nt | 1.2 | nt | nt
Cc1nn2cc(-c3ccc(Cl)cc3)nc2s1 | 22.2 | 35.6 | nt | 71.3* | 8.7* | -2.3 | 2.5 | 10.3*
COc1cccc(-c2noc(-c3cccs3)n2)c1 | 23.1 | 53.8* | nt | 27.5 | 9.5* | 11.6 | 8.0* | 13.4*
Cc1ccc2nc(-c3ccc(SCC(=O)N4CCc5ccccc54)nc3)[nH]c2c1 | 84.9 | 102.4* | 63.2 | 20.4 | 9.1* | nt | 12.1* | 12.9*
O=C(/C=C/c1ccccc1[N+](=O)[O-])OCC(=O)c1ccccc1 | -1.7 | 4.3 | 25.1 | -2.0 | 10.3* | nt | 8.0* | 2.1
O=C(C[C@H]1CC[C@@H]2[C@H](COC[C@@H](O)CN2Cc2nccs2)O1)NCc1ccc(Oc2ccccc2)cc1 | nt | nt | nt | nt | nt | 6.4 | nt | nt
Cc1ccc(/C=N/NC(=O)c2ccc3c(c2)OCCO3)s1 | -5.8 | -11.5 | nt | 2.1 | 1.8 | nt | nt | nt
CCn1nc(C)c(CNC(=O)Nc2ccc3c(c2)OCO3)c1C | 21.0 | 5.1 | 47.3 | 17.2 | 9.3* | 36.7 | 0.8 | 3.4
COC(=O)c1ccc(N/N=C/c2cc([N+](=O)[O-])cc(OC)c2O)cc1 | -4.7 | -3.6 | 1.3 | -0.7 | -1.4 | 31.0 | nt | nt
COc1cc(OC)c(C(=O)O/N=C(\N)c2ccccc2)cc1OC | -0.1 | 16.6 | 28.7 | 7.7 | 8.6* | 32.5 | 3.5 | 1.7
CCN1CCN(c2cc(C)c3cc(NC(=S)N(C)Cc4ccccc4)ccc3n2)CC1 | 0.1 | -1.4 | 12.4 | -2.3 | 0.0 | -8.4 | nt | nt
Nc1ccc2nc(-c3ccccc3)[nH]c2c1 | 21.1 | 33.4 | nt | 20.7 | 0.1 | 26.5 | nt | nt
